# Where two headings read alike, the source gives them in different places. About 3,200 (25%) of roughly 13,000 compounds showed an effect of 50% or more. Some of the results follow.
# Test system: P. falciparum stage V gametocytes
# Design: BacTiter-Glo ATP luminescence viability of purified stage V gametocytes in 384-well plates, per cent inhibition versus DMSO
# Conditions: 48 h, 5 µM, inhibitor
SMILES,% Inhibition [%],% Inhibition (% Inhibition) [%]
CC(C)C1=CC(=NOS(=O)(=O)c2ccccc2)C=C(C(C)C)C1=O [TCMDC-124172],-30.75,–
CCC1CCCCN1S(=O)(=O)c1ccc(NC(=O)c2cc(C)on2)cc1 (stereo not drawn) [TCMDC-124618],-16.01,–
CC(C)CCN1CCCN(Cc2ccc(C(=O)NCc3ccc(Cl)cc3)cc2)CC1 [TCMDC-136452],-12.3,–
COC(=O)c1ccc2[nH]cc(C3CCN(CCC4CCN(C(=O)/C=C/c5ccc(Cl)c(Cl)c5)CC4)CC3)c2c1 [TCMDC-139787],19.69,–
COc1ccc2nc(-c3cccc(C)n3)nc(Nc3ccncc3)c2c1 [TCMDC-134670],106.1,–
O=C(Nc1ccc(-c2nc3ccccc3[nH]2)cc1)C1CCN(Cc2cccc(F)c2F)CC1 [TCMDC-124682],-38.06,–
Cc1ncc([N+](=O)[O-])n1CCOC(=O)NC(NCC1COc2ccccc2O1)C(Cl)(Cl)Cl (stereo not drawn) [TCMDC-125611],93.51,–
N#CC1(CCCNCCc2ccc(O)cc2)CCCc2c(O)cccc21 (stereo not drawn) [TCMDC-137732],-11.73,–
COc1cc(NC(=O)/C=C/c2cc(F)cc(F)c2F)cc(OCCN2CCC3(CC2)OCCO3)c1 [TCMDC-140933],-20.54,–
CNC(=O)C1Cc2c([nH]c3ccc(Br)cc23)C2(CCN(CCc3ccccc3)CC2)N1 (stereo not drawn) [TCMDC-141185],-21.04,–
COc1ccc(CC(C)CON2C(N)=NC(N)=NC2(C)C)cc1 (stereo not drawn) [TCMDC-131722],5.106,–
CCCN(CCC)C(=O)c1cc(C(=O)N[C@@H](Cc2ccccc2)[C@H](O)CNC(C)(C)c2cccc(C(F)(F)F)c2)cc(N2CCCCS2(=O)=O)c1 [TCMDC-134675],20.25,–
O=C(C=Cc1ccc(Cl)c(Cl)c1)NCCCCCN1CCC(CCNC(=O)C(c2ccccc2)c2ccccc2)CC1 [TCMDC-139570],77.62,–
COc1cccc(O)c1CN1CCC2(CCCN(Cc3ccc(F)cc3)C2)C1 (stereo not drawn) [TCMDC-124635],-20.8,–
CCCc1cc(Cc2cnc(N)nc2N)cc(CC)c1OC [TCMDC-137693],21.32,–
CCOc1cc(C(=O)NCCCN2CCN(c3cccc(Cl)c3)CC2)ccc1-c1nc2cc(Cl)c(F)cc2[nH]1 [TCMDC-140097],-13.16,–
CCC(C)c1ccc(Nc2nc(C)cc(N(CC)CCCN3CCCCC3)n2)cc1 (stereo not drawn) [TCMDC-132456],-18.05,–
CCc1cn2c3c(cc(C(=O)N[C@@H](Cc4ccccc4)[C@H](O)CNC4CCOCC4)cc13)N(C)S(=O)(=O)C2 [TCMDC-135394],4.179,–
Cc1cc(Nc2ccc(Oc3ccc(Cl)cc3)cc2)nc(N)n1 [TCMDC-138073],-5.729,–
CCc1c(CCNCCCCCCNCCc2ccccc2)ccc(OC)c1OC [TCMDC-132063],92.32,–
Cc1cccc2nc(-c3ccc(-c4ccc(CN5CCCC(O)C5)cc4)cc3)[nH]c12.O=C(O)C(F)(F)F (stereo not drawn) [TCMDC-133826],35.59,–
Cn1cnc2c(Nc3ccncc3)nc(-c3ccc4ccccc4c3)nc21 [TCMDC-141131],-3.392,–
Cc1cc(N[C@@H](Cc2ccccc2)C(=O)NCCOc2ccccc2)nc(NCc2ccccc2C)n1 [TCMDC-134906],-0.6796,–

SMILES,% Inhibition [%],% Inhibition (% Inhibition) [%]
Oc1ccc(CCNc2nc(NCc3ccccc3-c3ccc(C(F)(F)F)cc3)nc(NC3CCNCC3)n2)cc1 [TCMDC-133387],26.8,–
NC(=NCc1ccccc1Cl)NCCc1c[nH]c2ccccc12 [TCMDC-138012],-46.58,–
CC(C)CN1CCN(c2nc(C#N)c3c(c2C(=S)NC2CCCCC2)CC(C)(C)OC3)CC1 [TCMDC-124173],83.9,–
CCc1c(CCNC/C=C/C=C/CNCCc2ccc(OC)c(OC)c2CC)ccc(OC)c1OC [TCMDC-132061],102.8,–
CCCNCc1ccc(-c2ccc(CN(CC3CCCO3)C(=O)C3CC(=O)c4ccccc43)cc2)nc1 (stereo not drawn) [TCMDC-141533],69.47,–
COc1cc(NC(=O)N2CCOC(CCN3CCC4(CCc5ccccc54)CC3)(c3ccc(Cl)c(Cl)c3)C2)cc(OC)c1 (stereo not drawn) [TCMDC-135338],-0.7672,–
Cc1ccc(Cl)cc1NC(=O)c1c(-c2ccccc2Cl)noc1C [TCMDC-124175],-15.67,–
O=C(Nc1cccc(F)c1)N[C@H]1CCN(CCCCCNC(=O)C2CC2c2ccc(Cl)c(Cl)c2)C1 (stereo partly drawn) [TCMDC-136261],-0.7596,–
NC1CCCN(Cc2cccc(-c3ccc(-c4nc5ccccc5[nH]4)cc3)c2)C1 (stereo not drawn) [TCMDC-133848],22.08,–
COc1ccc(Cl)cc1NC(=O)Nc1cc(C)nc2ccccc12 [TCMDC-125497],-49.54,–
COc1ccc(-c2nc3cccnc3n2CC(=O)Nc2cc(Cl)c(Cl)cc2Cl)c(OC)c1 [TCMDC-135101],5.638,–
CC1CN(c2cnn(Cc3ccc(NC(=O)Nc4ccc(F)cc4[N+](=O)[O-])cc3)c(=O)c2Cl)CC(C)N1 (stereo not drawn) [TCMDC-141939],5.517,–
N#Cc1ccc(N2CCN(Cc3ccc(-c4ccc(-c5nc6cc(C(F)(F)F)ccc6[nH]5)cc4)cc3)CC2)nc1.O=C(O)C(F)(F)F [TCMDC-133113],-14.21,–
CCCS(=O)(=O)N1CCC(CO)(Cc2ccccc2C(F)(F)F)CC1 [TCMDC-124652],66.01,–
Cc1ccc(NC(=O)c2ccc3ncccc3c2)cc1OC1CCN(CCC(C)C)CC1 [TCMDC-133975],32.86,–
O=C(c1cccc(-c2cccc(-c3nc4cc(F)ccc4[nH]3)c2)c1)N1CCCCC1CN1CCC(O)C1 (stereo not drawn) [TCMDC-132350],0.1683,–
COc1cc(Cc2cnc(N)nc2N)cc(OCc2cccc(C(=O)O)c2)c1OC [TCMDC-137888],-0.7108,–
CCC(C)(C)C1CCc2nc(N)nc(N)c2C1 (stereo not drawn) [TCMDC-137870],-20.62,–
c1ccc2c(CNCCCCCCNCc3c(OCC4CC4)ccc4ccccc34)c(OCC3CC3)ccc2c1 [TCMDC-137839],118.2,–
NC1=NC(c2ccccc2)(c2cccc(O)c2)C(=O)N1CCCc1ccccc1 (stereo not drawn) [TCMDC-132351],–,-3.76
c1cc(CN2CCN(c3ccncc3)CC2)cc(-c2cccc(-c3nc4ccccc4[nH]3)c2)c1 [TCMDC-132923],40.29,–
O=C(Nc1cccc(-c2nn3ccccc3c2-c2ccnc(Nc3cccc(N4CCCC4=O)c3)n2)c1)c1cc(F)ccc1F [TCMDC-135850],10.23,–
COc1ccc2ncc(F)c(CCN3C4CCC3CC(NCc3ccc5c(c3)OCCO5)C4)c2n1 (stereo not drawn) [TCMDC-135638],37.56,–

SMILES,% Inhibition [%],% Inhibition (% Inhibition) [%]
CC(C)(CN)c1nc(-c2ccc(Cl)c(O)c2)c(-c2ccncc2)[nH]1 [TCMDC-140369],-60.83,–
Cc1cccc2nc(-c3ccc(-c4ccc(CNCCCN5CCCC5=O)cc4)cc3)[nH]c12.O=C(O)C(F)(F)F [TCMDC-132763],3.748,–
O=C(Nc1ccc(OC2CCN(Cc3ccc(F)cc3)C2)c(Cl)c1)c1ccoc1 (stereo not drawn) [TCMDC-133755],23.17,–
O=C(Nc1ccc2c(c1)CCC2)c1cccc(CN2CCCN(Cc3cccc(O)c3)CC2)c1 [TCMDC-135957],14.29,–
Cc1ccc(NC(=O)NC2CCN(c3ccnc4ccccc34)C2)cc1 (stereo not drawn) [TCMDC-133576],-20.26,–
O=S(=O)(c1ccc(OCc2ccc(Cl)cc2)cc1)c1cc2c(cc1O)CCN(C1CCC1)CC2 [TCMDC-135997],28.22,–
COc1ccc2nc3cc(Cl)ccc3c(NCCCCNc3c4ccc(Cl)cc4nc4ccc(OC)cc34)c2c1 [TCMDC-138218],112.4,–
COc1ccc(Nc2ncc3c(-c4cccc(NC(=O)CC(C)C)c4)c[nH]c3n2)cc1OC [TCMDC-135246],51.08,–
CCCNC[C@@H](O)[C@H](Cc1ccccc1)NC(=O)c1cc(NCC)cc(N2CCCC2=O)c1 [TCMDC-138890],18.6,–
N#Cc1ccc(N(CCOC(=O)c2ccc(Br)s2)Cc2ccccc2C(F)(F)F)cc1C(F)(F)F [TCMDC-135739],59.47,–
CSc1nc2nc(C)c(Cc3cccc(C(F)(F)F)c3)c(C)n2n1 [TCMDC-123763],-63.49,–
COc1cc(NC(=O)c2c(-c3c(Cl)cccc3Cl)noc2C)c(OC)cc1Cl [TCMDC-125477],-41.77,–
O=C(Nc1ccc(OC2CCN(Cc3ccsc3)C2)c(Cl)c1)c1ccc2ncccc2c1 (stereo not drawn) [TCMDC-133951],-25.76,–
NS(=O)(=O)c1cccc(Nc2nccc(-c3cnn4ncccc34)n2)c1 [TCMDC-138919],-22.3,–
O=C(NC1CC1)c1cnc(N2CCC(COc3cccc(F)c3)CC2)c(Cl)c1 [TCMDC-134030],7.356,–
Cc1nnc2c(NC(=O)NC3CCCC3)cc3ccc(-c4cccc(CN5CCN(C)CC5)c4)cc3n12 [TCMDC-136730],98.59,–
O=C(NCc1ccccn1)C(c1cc2ccccc2o1)N1CCN(C(c2ccccc2)c2ccccc2)CC1 (stereo not drawn) [TCMDC-141024],9.637,–
Cc1sc2nc(CSc3ccccc3)nc(N3CCN(CC(=O)N4CCCC4)CC3)c2c1C [TCMDC-125052],-14.62,–
CCCOC(=O)c1ccc(OCCCON2C(N)=NC(N)=NC2(C)C)cc1 [TCMDC-131715],8.227,–
CC(CON1C(N)=NC(N)=NC1(C)C)Cc1ccc(Cl)cc1Cl (stereo not drawn) [TCMDC-131712],20.42,–
Cc1ccc(NC(=O)c2ccc(NCCCN3CC(C)CC(C)C3)c([N+](=O)[O-])c2)cc1F (stereo not drawn) [TCMDC-125684],-7.765,–
Cc1cc(N2CCCC2)nc(Nc2ccc(NC(=O)Cc3ccccc3)cc2)n1 [TCMDC-124967],-3.146,–
COc1ccc2nc(C)cc(NN=Cc3cccc(F)c3)c2c1 [TCMDC-142084],32.42,–

# From paper PMC4552634, “A New Set of Chemical Starting Points with Plasmodium falciparum Transmission-Blocking Potential for Antimalarial Drug Discovery” (PLoS ONE, 2015)
